Experiment [1] has as its target Estrogen-related receptor gamma (Homo sapiens) (UniProt P62508). In words: ATG_ERRg_TRANS: Attagene TRANS-FACTORIAL HepG2 Assay for human Estrogen-Related Receptor gamma (ERRg) (AID 2282977; active = hit-call score of the fitted dose curve at least 0.9, where 1 is the maximum;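 also: hits increase reporter signal over DMSO so potencies reflect activators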). To be noted: HepG2 Attagene TRANS reporter, ERRg transactivation. An outline of the steps:
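Readout: fluorescent reporter-mRNA fragments resolved by capillary electrophoresis after RT-PCR and HpaI cut. Cells: transiently transfected HepG2 carrying GAL4-UAS reporters driven by exogenous NR-Gal4 chimeras, dosed 24 h. Activity fitted upward relative to DMSO baseline.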

Experiment [2] has as its target Glucocorticoid receptor (Homo sapiens) (UniProt P04150). In words: ATG_GR_TRANS: Attagene TRANS-FACTORIAL HepG2 Assay for human Glucocorticoid Receptor (GR) (AID 2282978; active = hit-call score of the fitted dose curve at least 0.9, where 1 is the maximum;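 also: activators score as hits since higher reporter transcript over DMSO is fitted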). The conditions noted are these: HepG2 Attagene TRANS GR reporter, mRNA transcription. An outline of the steps: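 After 24 h incubation with test chemical, transfected HepG2 cells were lysed for RNA; reporter cDNA was amplified, FAM-labelled, HpaI-digested and sized on a capillary analyser. Signal gain relative to DMSO was scored.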

In experiment [3] the target is Bile acid receptor (Homo sapiens) (UniProt Q96RI1). In words: ATG_FXR_TRANS: Attagene TRANS-FACTORIAL HepG2 Assay for Farnesoid X Receptor (FXR) (AID 2282979; active = hit-call score of the fitted dose curve at least 0.9, where 1 is the maximum;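 also: hits raise reporter mRNA above DMSO so AC50 marks FXR activation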). To be noted: HepG2 Attagene TRANS FXR-GAL4 reporter transcription. An outline of the steps: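 Reporter transcripts from transfected HepG2 cells were measured 24 h after dosing, using RT-PCR with capillary electrophoresis of 6-FAM-labelled fragments. The read-out reflects activity of exogenous FXR-Gal4 chimera on GAL4-UAS units, with induction relative to DMSO.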
Sequence of Bile acid receptor (Homo sapiens) (Q96RI1 whole entry, looked up, the tested form may be a part): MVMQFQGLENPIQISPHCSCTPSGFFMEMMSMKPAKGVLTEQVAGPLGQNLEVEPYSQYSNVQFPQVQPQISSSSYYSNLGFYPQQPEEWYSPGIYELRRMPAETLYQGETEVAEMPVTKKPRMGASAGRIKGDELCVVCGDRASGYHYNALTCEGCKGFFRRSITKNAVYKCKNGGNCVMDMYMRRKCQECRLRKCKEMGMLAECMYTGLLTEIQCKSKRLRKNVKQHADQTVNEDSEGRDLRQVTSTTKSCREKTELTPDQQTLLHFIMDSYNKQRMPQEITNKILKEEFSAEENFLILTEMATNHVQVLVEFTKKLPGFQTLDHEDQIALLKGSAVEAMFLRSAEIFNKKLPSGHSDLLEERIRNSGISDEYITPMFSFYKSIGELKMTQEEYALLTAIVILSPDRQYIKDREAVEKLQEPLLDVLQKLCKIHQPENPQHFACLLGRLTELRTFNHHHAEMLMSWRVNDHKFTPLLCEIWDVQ

The target of experiment [4] is Oxysterols receptor LXR-alpha (Homo sapiens) (UniProt Q13133). Put plainly: ATG_LXRa_TRANS: Attagene TRANS-FACTORIAL HepG2 Assay for human Liver X Receptor alpha (LXRa) (AID 2282980; active = hit-call score of the fitted dose curve at least 0.9, where 1 is the maximum). To be noted: HepG2 Attagene TRANS reporter, LXRa transactivation. An outline of the steps:
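Chemical-induced reporter mRNA measured by RT-PCR with fluorescent labelling and capillary electrophoresis after 24 h dosing of transiently transfected HepG2 cells expressing exogenous NR-Gal4 chimeras; increases scored against DMSO baseline.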

Experiment [5] concerns the target Oxysterols receptor LXR-beta (Homo sapiens) (UniProt P55055). Put plainly: ATG_LXRb_TRANS: Attagene TRANS-FACTORIAL HepG2 Assay for human Liver X Receptor beta (LXRb) (AID 2282981; active = hit-call score of the fitted dose curve at least 0.9, where 1 is the maximum). The conditions noted are these: HepG2 Attagene TRANS GAL4-LXRb reporter, mRNA. An outline of the steps: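 Readout: fluorescent reporter mRNA fragments resolved by capillary electrophoresis after RT-PCR. System: transiently transfected human HepG2, exogenous LXRb-Gal4 chimera driving GAL4-UAS reporter, 24 h dosing. Activity fitted upward against DMSO baseline.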

In experiment [6] the target is Hepatocyte nuclear factor 4-alpha (Homo sapiens) (UniProt P41235). Put plainly: ATG_HNF4a_TRANS: Attagene TRANS-FACTORIAL HepG2 Assay for human Hepatocyte Nuclear Factor 4 alpha (HNF4a) (AID 2282982; active = hit-call score of the fitted dose curve at least 0.9, where 1 is the maximum). To be noted: HepG2 HNF4a transactivation reporter, mRNA readout. The method in brief: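 Transient MRTU transfection of HepG2, 24 h dosing. Readout: reporter mRNA via RT-PCR + capillary electrophoresis, fluorescence; activity fit upward relative to DMSO control.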

A short description of experiment [7]: ATG_M_06_TRANS: Attagene TRANS-FACTORIAL HepG2 Assay for M06 Transcription Factor (Internal Marker) (AID 2282983; active = hit-call score of the fitted dose curve at least 0.9, where 1 is the maximum). The conditions noted are these: HepG2 Attagene TRANS M06 internal marker reporter. The method in brief: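 Background-control reporter readout: after 24 h chemical exposure of transiently transfected HepG2 (GAL4-UAS reporter units), mRNA quantified by RT-PCR with fluorescent labeling and capillary electrophoresis. Gain-of-signal fitting against DMSO baseline.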

The nature of experiment [8]: ATG_M_32_TRANS: Attagene TRANS-FACTORIAL HepG2 Assay for M32 Transcription Factor (Internal Marker) (AID 2282984; active = hit-call score of the fitted dose curve at least 0.9, where 1 is the maximum;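 also: transcript level of a background control reporter unit measured by RT-PCR and capillary electrophoresis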). To be noted: HepG2 Attagene TRANS M32 internal marker reporter. The method in brief:
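Read-out: fluorescent reporter cDNA fragments resolved by capillary electrophoresis after RT-PCR of total RNA. Transfected HepG2 cells were exposed to chemical for 24 h. Activity scored in the positive direction relative to DMSO.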

Experiment [9] has as its target Nuclear receptor subfamily 4 group A member 2 (Homo sapiens) (UniProt P43354). Put plainly: ATG_NURR1_TRANS: Attagene TRANS-FACTORIAL HepG2 Assay for human Nuclear Receptor Related Protein 1 (NURR1) (AID 2282985; active = hit-call score of the fitted dose curve at least 0.9, where 1 is the maximum). The conditions noted are these: HepG2 Attagene TRANS reporter, mRNA readout. An outline of the steps:
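Read-out: reporter mRNA induction by RT-PCR plus capillary electrophoresis with fluorescence detection, after 24 h dosing of transfected HepG2 cells. Exogenous NR-Gal4 chimera activity drives GAL4-UAS reporter; activity fitted upward versus DMSO.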

For experiment [10], the target named is Transcriptional activator Myb (Homo sapiens) (UniProt P10242). In words: ATG_Myb_CIS: Attagene CIS-FACTORIAL HepG2 Assay for human Myeloblastosis (Myb) Proto-Oncogene Transcription Factor (AID 2282986). The conditions noted are these: HepG2 Attagene CIS-FACTORIAL Myb reporter transcription; actives raise or lower the signal. The method in brief:
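After 24 h of compound dosing, total RNA from transfected HepG2 cells is reverse-transcribed and the reporter sequences amplified, labeled and separated by capillary electrophoresis. Values come from bidirectional fitting against DMSO.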

The target of experiment [11] is Nuclear respiratory factor 1 (Homo sapiens) (UniProt Q16656). Put plainly: ATG_NRF1_CIS: Attagene CIS-FACTORIAL HepG2 Assay for human Nuclear Respiratory Factor 1 (NRF1) Orphan Gene (AID 2282987). To be noted: HepG2 NRF1 cis-element reporter, Attagene multiplex; actives raise or lower the signal. The method in brief:
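Measured: fluorescent reporter-specific RT-PCR products from transfected HepG2 cells, separated by capillary electrophoresis. Exposure lasted 24 h. Analysis used bidirectional curve fitting with DMSO as negative control.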

Experiment [12] in a line: ATG_NFI_CIS: Attagene CIS-FACTORIAL HepG2 Assay for human Nuclear Factor I (NFI) (AID 2282989). The conditions noted are these: HepG2 cis-regulatory reporter, NFI response element transcription; actives raise or lower the signal. The method in brief:
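Reporter transcription driven by endogenous transcription factors in HepG2 cells; 24 h treatment. Quantitation by labelled RT-PCR fragments on capillary electrophoresis, gain- or loss-of-signal relative to DMSO.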

In experiment [13] the target is Myc proto-oncogene protein (Homo sapiens) (UniProt P01106). Put plainly: ATG_Myc_CIS: Attagene CIS-FACTORIAL HepG2 Assay for human Myelocytomatosis (Myc) Proto-Oncogene Transcription Factor (AID 2282990). To be noted: HepG2, Attagene cis-reporter transcription factor activity; actives raise or lower the signal. The method in brief: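 Read-out: fluorescent reporter mRNA fragments resolved by capillary electrophoresis after RT-PCR. Human HepG2 liver cells carried transfected cis-element reporter units and were dosed for 24 h. Gain or loss of signal fitted relative to DMSO baseline.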

A short description of experiment [14]: ATG_NF_kB_CIS: Attagene CIS-FACTORIAL HepG2 Assay for human Nuclear Factor Kappa B (NF-kB) (AID 2282991). To be noted: HepG2 Attagene cis-factorial NF-kB reporter mRNA; actives raise or lower the signal. The method in brief:
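Fluorescence of labelled RT-PCR products separated by capillary electrophoresis gives reporter mRNA levels from transfected HepG2 cells exposed 24 h; values are fitted in both directions relative to DMSO.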

A short description of experiment [15]: ATG_NRF2_ARE_CIS: Attagene CIS-FACTORIAL HepG2 Assay for human Nuclear Factor Erythroid 2 Related Factor 2 (NFR2) response to Antioxidant Response Elements (ARE) (AID 2282992). To be noted: HepG2 Attagene ARE/NRF2 reporter, transcription factor activity; actives raise or lower the signal. An outline of the steps: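 Endogenous transcription factor activity in human liver HepG2 cells is tracked via a cis-element-driven reporter within a multiplexed set. mRNA induction is read by RT-PCR and capillary electrophoresis after 24 h, with DMSO as baseline.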

Experiment [16] is described as follows: ATG_Oct_MLP_CIS: Attagene CIS-FACTORIAL HepG2 Assay for human Octamer-Binding Transcription Factor (Oct) (AID 2282993). To be noted: HepG2 Attagene cis-factorial Oct reporter, mRNA; actives raise or lower the signal. The method in brief:
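Transfected HepG2 cells, 24 h treatment. Reporter mRNA quantified by RT-PCR–capillary electrophoresis; bidirectional fitting against DMSO.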

Experiment [17] concerns the target Cellular tumor antigen p53 (Homo sapiens) (UniProt P04637). In words: ATG_p53_CIS: Attagene CIS-FACTORIAL HepG2 Assay for human p53 Transcription Factor (AID 2282994). The conditions noted are these: HepG2 p53 cis-element reporter, Attagene mRNA; actives raise or lower the signal. The method in brief: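 Steps: transfect HepG2 with multiplexed cis reporter constructs; dose chemicals 24 h; extract RNA, reverse-transcribe, PCR-amplify reporter sequences; FAM-label, HpaI-digest, resolve fragments by CE. Activity fitted both directions relative to DMSO.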

Experiment [18] in a line: BSK_3C_TissueFactor: BioMAP Diversity Plus: 3C Assay for Tissue Factor Biomarker Activity (AID 2282997). To be noted: BioMAP 3C HUVEC, tissue factor biomarker readout; actives raise or lower the signal. The method in brief:
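Tissue factor on primary human umbilical vein endothelium was read by ELISA 24 h after dosing, gain or loss relative to DMSO. Cytotoxicity ran alongside via SRB (0.1%, TCA-fixed, 560 nm).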

A short description of experiment [19]: BSK_3C_uPAR: BioMAP Diversity Plus: 3C Assay for Urokinase-type plasminogen activator receptor (uPAR) Biomarker Activity (AID 2282998). The conditions noted are these: BioMAP 3C HUVEC, uPAR biomarker ELISA; actives raise or lower the signal. The method in brief:
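Readout: ELISA for surface uPAR. System: human umbilical vein endothelial primary cells, 24 h after chemical exposure. Analysis: bidirectional fit, DMSO baseline.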

The results in this text go back to PubChem BioAssay (EPA / NIEHS).

Structures are written as SMILES. Values joined by “and” are separate entries in the source; they are usually repeats but may differ in a detail not shown here. Equal entries are not always repeated. Inconclusive results are not listed. Where a structure was tested more than once in an assay, its records may differ in their call. Active and inactive are the calls of the source. The calls were made as follows, unless noted: active = hit-call score of the fitted dose curve at least 0.9, where 1 is the maximum; inactive = score below 0.9.

Sequence of Estrogen-related receptor gamma (Homo sapiens) (P62508 whole entry, looked up, the tested form may be a part): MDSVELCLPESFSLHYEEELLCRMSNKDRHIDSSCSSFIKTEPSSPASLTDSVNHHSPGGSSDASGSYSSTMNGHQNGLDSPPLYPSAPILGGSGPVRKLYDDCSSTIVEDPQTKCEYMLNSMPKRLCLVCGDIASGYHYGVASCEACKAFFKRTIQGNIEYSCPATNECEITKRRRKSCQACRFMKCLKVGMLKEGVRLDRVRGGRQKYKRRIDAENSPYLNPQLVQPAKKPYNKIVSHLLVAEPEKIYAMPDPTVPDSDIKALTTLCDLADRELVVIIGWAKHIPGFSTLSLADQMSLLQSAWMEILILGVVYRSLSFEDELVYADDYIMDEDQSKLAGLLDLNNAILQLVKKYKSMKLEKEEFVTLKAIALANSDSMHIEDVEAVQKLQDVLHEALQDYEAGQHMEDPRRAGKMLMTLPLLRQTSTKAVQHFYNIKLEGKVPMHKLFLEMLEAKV
Sequence of Cellular tumor antigen p53 (Homo sapiens) (P04637 whole entry, looked up, the tested form may be a part): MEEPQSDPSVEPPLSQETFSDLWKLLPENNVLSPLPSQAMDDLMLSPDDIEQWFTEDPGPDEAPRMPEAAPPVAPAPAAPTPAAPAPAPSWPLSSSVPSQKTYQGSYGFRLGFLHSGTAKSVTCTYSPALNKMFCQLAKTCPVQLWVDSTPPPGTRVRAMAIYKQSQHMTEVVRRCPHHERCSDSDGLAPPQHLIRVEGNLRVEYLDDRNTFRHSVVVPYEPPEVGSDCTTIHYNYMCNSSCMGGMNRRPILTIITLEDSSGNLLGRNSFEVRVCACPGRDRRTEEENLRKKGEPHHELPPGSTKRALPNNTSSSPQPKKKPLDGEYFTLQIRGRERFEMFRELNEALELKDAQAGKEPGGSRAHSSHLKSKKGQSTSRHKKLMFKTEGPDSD
Sequence of Oxysterols receptor LXR-alpha (Homo sapiens) (Q13133 whole entry, looked up, the tested form may be a part): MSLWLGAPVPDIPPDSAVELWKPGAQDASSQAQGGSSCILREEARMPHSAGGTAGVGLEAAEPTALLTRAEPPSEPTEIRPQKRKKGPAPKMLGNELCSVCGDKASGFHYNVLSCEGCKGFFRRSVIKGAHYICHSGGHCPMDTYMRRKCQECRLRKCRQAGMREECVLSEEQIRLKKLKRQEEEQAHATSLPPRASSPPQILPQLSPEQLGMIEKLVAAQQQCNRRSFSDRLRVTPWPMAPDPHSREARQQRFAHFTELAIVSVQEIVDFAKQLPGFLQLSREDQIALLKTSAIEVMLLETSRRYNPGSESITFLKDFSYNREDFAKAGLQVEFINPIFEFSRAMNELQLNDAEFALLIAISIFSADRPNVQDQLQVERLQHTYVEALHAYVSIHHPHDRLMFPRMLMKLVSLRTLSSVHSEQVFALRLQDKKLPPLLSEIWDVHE
Sequence of Glucocorticoid receptor (Homo sapiens) (P04150 whole entry, looked up): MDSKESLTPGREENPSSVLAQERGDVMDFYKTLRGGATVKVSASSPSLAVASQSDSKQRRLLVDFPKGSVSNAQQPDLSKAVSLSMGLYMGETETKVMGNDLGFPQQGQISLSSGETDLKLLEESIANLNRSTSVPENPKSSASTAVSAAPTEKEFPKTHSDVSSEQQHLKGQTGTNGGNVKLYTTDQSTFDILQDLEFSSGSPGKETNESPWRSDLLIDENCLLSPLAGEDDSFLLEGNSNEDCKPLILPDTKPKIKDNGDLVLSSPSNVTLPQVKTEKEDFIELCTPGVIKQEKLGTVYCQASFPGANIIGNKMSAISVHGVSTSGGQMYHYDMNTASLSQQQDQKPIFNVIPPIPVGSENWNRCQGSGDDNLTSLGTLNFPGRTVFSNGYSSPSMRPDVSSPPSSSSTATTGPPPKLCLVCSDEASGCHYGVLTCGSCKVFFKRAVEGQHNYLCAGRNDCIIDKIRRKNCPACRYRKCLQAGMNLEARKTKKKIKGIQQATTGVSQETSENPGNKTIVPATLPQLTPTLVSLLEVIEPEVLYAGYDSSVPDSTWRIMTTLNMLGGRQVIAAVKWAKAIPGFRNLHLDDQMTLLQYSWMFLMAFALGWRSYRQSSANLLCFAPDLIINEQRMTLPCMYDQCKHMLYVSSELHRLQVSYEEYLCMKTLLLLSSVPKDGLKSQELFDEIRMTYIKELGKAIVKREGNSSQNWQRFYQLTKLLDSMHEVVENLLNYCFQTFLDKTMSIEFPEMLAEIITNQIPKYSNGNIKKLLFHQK
Sequence of Nuclear receptor subfamily 4 group A member 2 (Homo sapiens) (P43354 whole entry, looked up, the tested form may be a part): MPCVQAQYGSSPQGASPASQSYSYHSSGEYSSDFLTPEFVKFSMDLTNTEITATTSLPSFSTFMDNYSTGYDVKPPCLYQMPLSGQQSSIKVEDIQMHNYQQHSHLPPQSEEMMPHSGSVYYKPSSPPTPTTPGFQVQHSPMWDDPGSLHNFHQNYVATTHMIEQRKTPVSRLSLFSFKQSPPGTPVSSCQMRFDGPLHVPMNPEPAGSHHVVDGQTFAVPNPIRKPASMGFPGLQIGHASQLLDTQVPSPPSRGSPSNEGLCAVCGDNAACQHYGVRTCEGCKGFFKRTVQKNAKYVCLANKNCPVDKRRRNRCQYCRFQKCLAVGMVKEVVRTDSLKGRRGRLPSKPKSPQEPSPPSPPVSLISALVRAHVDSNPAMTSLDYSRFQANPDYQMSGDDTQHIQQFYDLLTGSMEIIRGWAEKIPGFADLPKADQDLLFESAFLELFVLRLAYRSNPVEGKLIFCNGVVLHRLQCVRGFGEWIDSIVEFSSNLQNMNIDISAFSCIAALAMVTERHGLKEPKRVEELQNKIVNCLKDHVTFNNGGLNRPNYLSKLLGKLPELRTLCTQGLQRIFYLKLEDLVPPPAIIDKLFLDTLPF
Sequence of Nuclear respiratory factor 1 (Homo sapiens) (Q16656 whole entry, looked up): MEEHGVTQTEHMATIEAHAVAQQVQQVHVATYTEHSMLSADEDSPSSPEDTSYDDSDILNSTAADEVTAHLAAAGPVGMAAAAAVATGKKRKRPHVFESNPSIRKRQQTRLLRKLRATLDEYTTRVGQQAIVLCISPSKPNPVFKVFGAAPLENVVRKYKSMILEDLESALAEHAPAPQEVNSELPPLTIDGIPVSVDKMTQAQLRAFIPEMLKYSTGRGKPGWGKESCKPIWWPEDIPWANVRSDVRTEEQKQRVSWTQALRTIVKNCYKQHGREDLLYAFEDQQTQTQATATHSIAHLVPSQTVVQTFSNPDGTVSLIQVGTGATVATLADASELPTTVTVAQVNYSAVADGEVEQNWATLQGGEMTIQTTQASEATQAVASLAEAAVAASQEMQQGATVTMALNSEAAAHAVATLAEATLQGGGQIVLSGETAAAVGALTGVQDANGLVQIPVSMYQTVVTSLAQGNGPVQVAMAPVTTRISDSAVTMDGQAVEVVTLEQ
Sequence of Oxysterols receptor LXR-beta (Homo sapiens) (P55055 whole entry, looked up, the tested form may be a part): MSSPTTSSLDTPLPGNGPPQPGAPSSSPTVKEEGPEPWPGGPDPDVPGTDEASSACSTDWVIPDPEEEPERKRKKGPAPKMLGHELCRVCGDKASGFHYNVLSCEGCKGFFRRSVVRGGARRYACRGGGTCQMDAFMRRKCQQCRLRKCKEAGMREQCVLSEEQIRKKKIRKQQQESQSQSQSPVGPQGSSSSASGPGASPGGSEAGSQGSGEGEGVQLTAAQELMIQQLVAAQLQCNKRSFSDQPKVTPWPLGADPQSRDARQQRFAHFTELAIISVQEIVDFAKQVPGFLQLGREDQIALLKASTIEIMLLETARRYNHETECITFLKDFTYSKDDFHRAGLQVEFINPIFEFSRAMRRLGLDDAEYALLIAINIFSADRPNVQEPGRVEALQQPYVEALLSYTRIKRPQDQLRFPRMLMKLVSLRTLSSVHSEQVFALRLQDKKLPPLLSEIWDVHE
Sequence of Transcriptional activator Myb (Homo sapiens) (P10242 whole entry, looked up): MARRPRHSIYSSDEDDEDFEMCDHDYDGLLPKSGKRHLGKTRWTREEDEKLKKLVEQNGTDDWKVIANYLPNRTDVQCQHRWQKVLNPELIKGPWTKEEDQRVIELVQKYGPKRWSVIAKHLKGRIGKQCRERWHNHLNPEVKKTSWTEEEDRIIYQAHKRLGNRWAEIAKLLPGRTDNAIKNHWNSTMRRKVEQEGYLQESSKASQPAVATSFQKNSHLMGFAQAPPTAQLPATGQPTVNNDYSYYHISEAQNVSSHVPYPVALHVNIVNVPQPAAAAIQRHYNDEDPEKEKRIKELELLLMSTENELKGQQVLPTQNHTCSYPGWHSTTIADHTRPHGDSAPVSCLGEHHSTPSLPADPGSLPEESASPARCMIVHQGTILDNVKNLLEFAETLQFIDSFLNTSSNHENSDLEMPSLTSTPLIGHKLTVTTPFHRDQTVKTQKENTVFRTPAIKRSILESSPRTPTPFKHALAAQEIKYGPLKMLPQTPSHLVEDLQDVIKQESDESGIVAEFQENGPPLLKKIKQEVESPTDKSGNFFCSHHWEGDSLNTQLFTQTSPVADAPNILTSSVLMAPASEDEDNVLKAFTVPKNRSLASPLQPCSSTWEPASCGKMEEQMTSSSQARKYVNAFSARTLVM

Turning to `COc1nc(NC(C)C)nc(NC(C)C)n1`, the outcome in experiment [1], in experiment [2], in experiment [3], in [4], in experiment [5] and in experiment [6] was inactive. The outcome in [7], in experiment [8], in experiment [9], in [10], in experiment [11] and in [12] was inactive. Further, the call in [13], in experiment [14], in [15], in experiment [16], in experiment [17] and in experiment [18] was inactive. Also, in [19], the result was inactive. The AC50 – broadly, the concentration giving half of the maximal activity seen – in [16] was 41.1 µM (active).
On to `COC(=O)c1ccccc1C(=O)OC`, for which the call in experiment [1], in [2], in [3], in [4], in experiment [5] and in experiment [8] was inactive. Besides, the outcome in experiment [10], in [11], in [12], in experiment [13], in experiment [14] and in [15] was inactive. Also, the molecule was called inactive in experiment [16], in experiment [17], in experiment [18] and in experiment [19].
Consider `COc1nc(C)nc(NC(=O)NS(=O)(=O)c2ccccc2CCC(F)(F)F)n1`, for which the result in experiment [1], in experiment [2], in experiment [3], in experiment [4], in experiment [5] and in experiment [6] was inactive. For the same molecule, the molecule was classed as inactive in [7], in experiment [8], in [9], in experiment [10], in [11] and in experiment [12]. Moreover, the result in [13], in experiment [14], in experiment [15], in [16], in [17] and in experiment [18] was inactive. The result in [19] was inactive. In experiment [15], the AC50 is 16.7 µM (active) and 31.3 µM (active).
